Only some compounds are listed: those with a hit (about 1.7% of all), similar ones and a draw of the others.
EBV gp42 block = inhibitors of Epstein-Barr virus glycoprotein 42; Q1HVG2; Fluorescence polarization binding assay, mP read-out; inhibition, % (tested at 21.74 µM); hit rate 0.42% among 220,000; in the data active means inhibition above about 50%
Target sequence (Q1HVG2 whole entry, looked up): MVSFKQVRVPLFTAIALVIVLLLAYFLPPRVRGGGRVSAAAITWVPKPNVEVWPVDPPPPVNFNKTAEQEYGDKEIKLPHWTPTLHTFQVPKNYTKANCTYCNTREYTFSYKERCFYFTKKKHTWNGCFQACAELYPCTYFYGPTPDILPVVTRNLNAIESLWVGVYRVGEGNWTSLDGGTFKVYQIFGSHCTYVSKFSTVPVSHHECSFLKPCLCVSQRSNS
eIF4E-4G inh = eIF4E/eIF4G interaction inhibition in translation initiation. inhibition, % at 21.7 µM. TR-FRET eIF4E-eIF4GI(517-606) binding, 2 h. hit rate 0.37% among 220,000. AID 782;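 active means inhibition above about 30%, limit read from the data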
eIF4H inh = inhibitors of RNA binding by human eIF4H | Q15056 | eIF4H fluorescence polarization binding assay | inhibition, % at 35 µM | hit rate 0.94% among 290,000;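 further: calls also rest on retests at 20 µM and on dose response follow-up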
PABP polyA inh = PABP-poly(A) binding inhibition. calls only at 35 µM. AID 2014. P11940. hit rate 1% among 290,000. PABP-poly(A) RNA binding, fluorescence polarization;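 further: calls also rest on retests at 20 µM and on dose response follow-up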
PABP1 MLLE inh = inhibitors of microRNA-mediated deadenylation, human PABP1 MLLE binding | hit rate 0.36% among 360,000 | AID 588489 | GST-MLLE / FITC-PAM2 fluorescence polarization | P11940 | inhibition, % at 20 µM; in the data active means inhibition above about 35%, passing the limit was not always enough
Of the large screens only hits and unclear results are named; the others gave an inactive call; [ ] = dose if it differs, or a comment. Unless noted, how the calls were made is not given here.

CCC(C)NC(=O)CC(c1ccccc1)c1cc(C)ccc1O (configuration not stated)	none
O=C(COC(=O)c1cc(=O)[nH]c2ccccc12)Nc1nc(-c2ccc(F)cc2)cs1	none (no result: EBV gp42 block, eIF4E-4G inh, eIF4H inh, PABP polyA inh)
Cc1cc2cc(CNC(=O)c3ccc(Br)o3)ccc2[nH]1	PABP1 MLLE inh 56.5
O=C(COc1ccc([N+](=O)[O-])cc1)N(C1CCCCC1)C1CCS(=O)(=O)C1 (configuration not stated)	none (no result: EBV gp42 block, eIF4E-4G inh, eIF4H inh, PABP polyA inh)
CCOc1ccccc1NC(=O)N1CCC(NC(=O)c2cccc(C)c2)CC1	eIF4E-4G inh 56
O=C(NNS(=O)(=O)c1ccccc1)c1cccnc1	none
O=C(O)COn1c(-c2ccccc2)nc2ccc([N+](=O)[O-])cc21	EBV gp42 block 73, PABP polyA inh active
Cc1cc(C)c(C#N)c(SCC(=O)N2CCCCC2)n1	EBV gp42 block 119
Oc1ccc(CN2CCCc3ccccc32)c2cccnc12	PABP1 MLLE inh 42
CCCCc1ccc(-c2csc(/C(C#N)=C\c3ccco3)n2)cc1	eIF4H inh 55.2
CCCOc1cccc(C(=O)NC(=S)Nc2ccccc2)c1	none
CC(Cc1c[nH]c2ccccc12)C(=O)O (configuration not stated)	PABP polyA inh active
S=c1[nH]nc(-c2n[nH]c3c2CCC3)n1/N=C/C=C/c1ccco1	eIF4H inh 90, PABP polyA inh active
NC(c1csc(NC(=O)c2cccc(OC(F)(F)F)c2)n1)c1ccccc1Cl (configuration not stated)	none (no result: EBV gp42 block, eIF4E-4G inh, eIF4H inh, PABP polyA inh)
CCOC(=O)C1=C(CC)Nc2ccccc2N/C1=N\S(=O)(=O)c1cc(Br)ccc1Br	none
Cc1c(C)c(C)c(C(=O)c2ccc(NC(=O)c3ccccc3C(=O)O)cc2)c(C)c1C	none (no result: EBV gp42 block, eIF4E-4G inh)
O=[N+]([O-])c1ccc(N2CCOCC2)cc1SCc1ccco1	eIF4H inh 86, PABP polyA inh active
C[C@H]1CN([C@@H](C)CO)C(=O)c2cc(Br)cnc2O[C@@H]1CN(C)S(=O)(=O)c1ccccc1	none (no result: EBV gp42 block, eIF4E-4G inh, eIF4H inh, PABP polyA inh)
CC12CCC(=O)C=C1CCC1C2C(O)CC2(C)C1CCC2(O)C(=O)COC(=O)CCC1CCCC1 (configuration not stated)	none (no result: EBV gp42 block, eIF4E-4G inh, eIF4H inh, PABP polyA inh)
O=C(COC(=O)c1cc(=O)[nH]c2ccccc12)NC(=O)c1ccccc1	none (no result: EBV gp42 block, eIF4E-4G inh, eIF4H inh, PABP polyA inh)
O=[N+]([O-])c1ccc(SCc2ccco2)cc1N1CCOCC1	none
Cn1sccc1=O	PABP1 MLLE inh 37 (no result: EBV gp42 block, eIF4E-4G inh, eIF4H inh, PABP polyA inh)
O=C(CSc1cc(Cl)ccc1Cl)NC1CCCC1	none (no result: EBV gp42 block, eIF4E-4G inh)
Cn1c(=O)[nH]c(=O)c2c1nc1n2CCN1Cc1ccccc1	none
COC(=O)c1ccccc1NC(=O)Nc1ncccc1C	EBV gp42 block 64.4
O=C(/C=C/c1ccco1)NC(=S)Nc1cc(C(F)(F)F)ccc1N1CCOCC1	PABP polyA inh active
COc1c(C)cc(C(=O)C2CCCN(S(=O)(=O)N(C)C)C2)cc1C (configuration not stated)	none (no result: EBV gp42 block, eIF4E-4G inh)
O=C1/C(=C/c2ccco2)SC(=S)N1C1CCS(=O)(=O)C1 (configuration not stated)	PABP polyA inh active
COC(=O)C1=C(NC(=O)c2ccc(Br)cc2)CCS1	none
NNC(=O)c1oc2nc(-c3cccs3)cc(-c3ccco3)c2c1N	eIF4H inh inconclusive, PABP polyA inh active (no result: EBV gp42 block, eIF4E-4G inh)
O=C(CSc1nc2ccccc2[nH]1)N1CCCCC1	none
COc1ccc2c(c1)Cc1sc(NC(C)=O)nc1-2	PABP1 MLLE inh 37
CCOC(=O)c1cc(-c2ccc(N3CCOCC3)cc2)nn1-c1ccccc1	none
CC(OC(=O)c1ccc2c(c1)S(=O)(=O)c1ccccc1C2=O)C(N)=O (configuration not stated)	none (no result: EBV gp42 block, eIF4E-4G inh)
Clc1ccc(-c2nnc3sc(Cc4cccs4)nn23)c(Cl)c1	none
CN(c1ccccc1)S(=O)(=O)c1cccc(C(=O)OCC(=O)NCCCN2CCCC2=O)c1	PABP polyA inh active
CCOC(=O)c1sc2ncn(CC(=O)Nc3cc(C)on3)c(=O)c2c1C	none (no result: EBV gp42 block, eIF4E-4G inh, eIF4H inh, PABP polyA inh)
Cc1cc(C)nc(NC(=S)Nc2cccc(F)c2)c1	none
CCCCCCn1c(=O)[nH]c2nc3cc(N)ccc3nc2c1=O	EBV gp42 block 148, eIF4H inh inconclusive (no result: PABP1 MLLE inh)
CN(CC(=O)NC(=O)NC(C)(C)C)CC(=O)Nc1ccccc1Cl	none

Source: PubChem
